Rows were chosen to be rich in hits. Some 2.6% of all compounds tested hit in one or more screens of this group.
Nrf2 activator: Nrf2 pathway activation; AREc32 ARE-luciferase reporter (MCF7-derived line), luminescence, 24 h; Potency, µM (titrated, usually from 46.1 µM), hits mostly activators; actives 0.31% (n = 410,000); AID 624171; note: nearly all actives have a fitted effect of over 65% in size
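For detection, Steady-Glo was added and plates sat 30 min at RT; before that, AREc32_Fluc cells grown overnight in OPTI-MEM/5% FBS had been treated with 23 nL compound for 24 hr at 37 deg C.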
A-T KAP1 phos: potential ataxia-telangiectasia treatment. F2112 A-T fibroblasts, KAP-1 phosphorylation AlphaLISA; neocarzinostatin DNA damage 30 min before lysis. Potency, µM (top dose mostly 57.5 µM), most hits filed as activators. actives 0.19% (n = 320,000). AID 485349; note: nearly all actives have a fitted effect of over 45% in size
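ATM-like activity read as KAP-1 phosphorylation via AlphaLISA donor/acceptor antibody pairs after lysis and 6 hr at 25C. Cells were ATM-null patient fibroblasts (F2112, hTERT), dosed 60 min, then exposed to the DSB inducer NCS for 30 min.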
CCT chaperon mod: cytosolic chaperonin activity modulation. actives 0.3% (n = 360,000). activity change, % (test concentration not listed), hits read low. purified chaperonin ATPase assay, HTRF ADP detection, 30 min; in the data active = activity change below about -30%
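TRiC at 40 or 20 nM final (batch-dependent) in 30 mM Tris pH 7.4, 100 mM KCl, 5 mM MgCl2, 1 mM DTT, with compound at single 76 uM and 10 uM ATP, 30 min at 37 deg C. ADP detected by HTRF Transcreener, 665/615 ratio.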
Nrf2 inh: Nrf2 pathway inhibition. A549 ARE-Fluc reporter, luciferase luminescence, 18-24 h. Potency, µM (top dose mostly 46 µM), most hits filed as inhibitors. actives 2.1% (n = 360,000); note: nearly all actives have a fitted effect of over 60% in size
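Concentration-response testing used A549 ARE_Fluc cells at 5000 cells/well. Following an 18-24 h compound incubation, viability was read by fluorescence (Ex 405/Em 525) and luciferase output by luminescence.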
TCR activator: T cell receptor activation; primary human leukocytes, anti-CD3, IL-2 HTRF, 48 h; Potency, µM (highest dose often 9.22 µM), most hits filed as activators; 330,000 tested, under 10 active; AID 504894
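HTRF read-out of IL-2 secretion: europium cryptate donor excited at 320nm, d2 acceptor emission at 665nm. Cells were primary human leukocytes incubated 48 hr with compounds and a-CD3 beads, supplying TCR signal only.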
A549 tox-1: kills or reduces viability of A549 cells in Nrf2 counter-screen. A549 ARE-Fluc cells, CellTiter-Fluor viability, 18-24 h. Potency, µM (doses to about 46 µM), hits mostly inhibitors. actives 0.16% (n = 390,000). AID 504648
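A549 ARE-Fluc cells in 5% FBS OPTI-MEM, 5000 cells/well, rested 2 h then exposed to compounds in concentration-response for 18-24 h at 37 °C. Viability by CellTiter-Fluor fluorescence (Ex 405/Em 525) after 30 min; luciferase luminescence (BugLite, 15 min, RT) read afterwards.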
FLuc enzyme inh: firefly luciferase inhibition, Nrf2 hit validation | shares compounds with Nrf2 inh | purified firefly luciferase, luminescence inhibition | Potency, µM (doses to about 57.5 µM), hits mostly inhibitors | actives 4% (n = 1,400); note: nearly all actives have a fitted effect of over 65% in size
Target sequence (P08659 whole entry, looked up): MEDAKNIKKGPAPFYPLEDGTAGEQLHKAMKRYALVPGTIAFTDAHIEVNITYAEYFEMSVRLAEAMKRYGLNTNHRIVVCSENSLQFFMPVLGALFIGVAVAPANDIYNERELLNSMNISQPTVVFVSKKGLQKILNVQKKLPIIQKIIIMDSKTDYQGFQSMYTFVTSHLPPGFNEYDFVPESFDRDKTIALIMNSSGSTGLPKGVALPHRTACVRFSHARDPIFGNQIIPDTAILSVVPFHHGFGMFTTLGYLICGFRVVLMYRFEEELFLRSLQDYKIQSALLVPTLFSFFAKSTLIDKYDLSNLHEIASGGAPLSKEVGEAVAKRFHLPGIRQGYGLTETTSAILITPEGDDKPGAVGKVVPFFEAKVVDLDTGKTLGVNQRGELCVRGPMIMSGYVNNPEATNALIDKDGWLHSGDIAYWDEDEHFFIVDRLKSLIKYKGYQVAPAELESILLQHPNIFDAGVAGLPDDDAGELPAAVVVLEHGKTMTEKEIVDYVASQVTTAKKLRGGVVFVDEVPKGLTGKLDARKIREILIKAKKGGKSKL
A549 tox-2: A549 cytotoxicity, Nrf2 inhibitor counterscreen; shares compounds with Nrf2 inh; A549 ARE-Fluc cells, cytotoxicity counterscreen; Potency, µM (titrated, usually from 46.1 µM), usual class: inhibitors; actives 2% (n = 1,400); AID 720523;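 note: cells exposed to compounds for 18 to 24 hours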
Nrf2 ARE inh: confirmation of Nrf2 inhibitors in A549 ARE reporter cells; shares compounds with Nrf2 inh; A549 ARE-firefly luciferase reporter, luminescence; Potency, µM (titrated, usually from 46.1 µM), hits mostly inhibitors; actives 74% (n = 1,400); note: nearly all actives have a fitted effect of over 65% in size
A number is an active result; - = inactive; ? = inconclusive; . = no result shown; [ ] = dose if it differs, or a comment. Unless noted, calls come from the whole dose curve; as a rule, active = well fitted curve in the direction sought with a large enough effect; inconclusive = small, poorly fitted or top-dose-only effect, or another doubt; inactive = no such curve, though single readings can be large; an effect the other way counts as inactive or inconclusive.

SMILES	Nrf2 activator	A-T KAP1 phos	CCT chaperon mod	Nrf2 inh	TCR activator	A549 tox-1	FLuc enzyme inh	A549 tox-2	Nrf2 ARE inh
CCOc1ccc(NC(=O)CC2C(=O)N(c3ccc(OC)cc3)C(=O)N2CCC2=CCCCC2)cc1 (stereo not given)	-	.	.	-	.	-	.	.	.
CCn1cc(/C=C/c2cc[n+](C)cc2)c2ccccc21	-	3.2µM	-	1.8µM	-	-	-	?	1.8µM
O=C(CNC(=O)c1ccccc1)N[C@@H](C(=O)Nc1cc(C(F)(F)F)ccc1Cl)c1ccccc1	.	.	.	?	.	-	.	.	.
Cc1ccc(-n2ncc3c2CCCC3NC(=O)c2ocnc2C)cc1C (stereo not given)	-	-	-	2.31µM	-	-	-	-	3.26µM
Cc1ccc(OCCC(=O)OCC(=O)Nc2ccc(C)c(S(=O)(=O)N3CCOCC3)c2)cc1	-	.	-	-	-	-	.	.	.
COc1ccc(/C=N/NS(=O)(=O)c2ccc(C)cc2)cc1OC(=O)c1ccc(C)cc1	-	-	-	5.17µM	-	-	-	-	.
Cc1cc(C)nc(Nc2nc3ccccc3o2)n1	-	-	-	?	-	-	.	.	.
Cc1cc2cc(CN(Cc3ccco3)S(=O)(=O)c3c(C)ccc4nsnc34)c(=O)[nH]c2cc1C	-	-	-	2.31µM	-	-	?	-	3.26µM
COc1ccc(C(=O)NC(c2ccccc2Cl)c2cc(Cl)c3cccnc3c2O)cc1 (stereo not given)	-	.	.	4.11µM	.	?	-	-	4.61µM
CCOc1ccc2nc(N3CCC(C(=O)N4CCN(c5ccccn5)CC4)CC3)sc2c1	-	-	-	16.4µM	-	-	.	.	.
NC(=O)C1CCCN(C(=O)CNC(=O)C23CC4CC(CC(C4)C2)C3)C1 (stereo not given)	-	-	-	-	-	-	.	.	.
CCOc1cc(/C=N\NC(=O)c2ccc(NC(=O)C(C)(C)C)cc2)ccc1OC(=O)c1cccc(C)c1	-	-	-	5.2µM	-	-	-	-	15µM
COc1cccc(CN2CCN(Cc3cc(OC)c(OC)cc3[N+](=O)[O-])CC2)c1	-	-	-	-	-	-	.	.	.
COc1ccc(-c2c[n+]3c(n2-c2ccccc2)CCCCC3)cc1	-	-	-	?	-	-	.	.	.
CC(C)CCNC(=O)C1CC2Cn3c(nc4cc(Cl)c(Cl)cc43)C2N1C (stereo not given)	-	.	-	-	-	-	.	.	.
N=c1ccn2c(n1)O[C@H]1[C@H](O)[C@@H](CO)O[C@H]12	-	-	-	0.184µM	-	-	-	-	0.092µM
CCCCC(=O)O[C@]1(C(=O)CO)CC[C@H]2[C@@H]3CCC4=CC(=O)CC[C@]4(C)[C@H]3[C@@H](O)C[C@@]21C	-	-	-	0.0164µM	-	-	-	-	0.013µM
Cc1ccccc1C[n+]1cccc2ccccc21	-	-	-	?	-	-	.	.	.
O=[N+]([O-])c1ccc(Cl)cc1Sc1ccccn1	-	-	-	-	-	-	.	.	.
COC(=O)c1sc(-c2ccccc2)cc1NC(=O)c1cccc(F)c1	-	.	.	-	.	-	.	.	.
Cc1csc2ncnc(NC3CCN(Cc4ccccc4)CC3)c12	-	-	-	9.2µM	-	-	-	-	4.11µM
COC(=O)c1ccc2c(c1O)C(=O)c1ccccc1C2=O	-	-	-	3.26µM	.	?	10.7µM	3.66µM	3.66µM
Cc1cccc(NC(=O)C2CCN(S(=O)(=O)c3cccc4nsnc34)CC2)c1	-	-	-	?	-	-	.	.	.
COC(=O)C12OCC34C(CC5C(C)=C(O)C(=O)CC5(C)C3C(O)C1O)OC(=O)C(OC(=O)C=C(C)C)C24 (stereo not given)	-	.	-	0.016µM	-	?	-	?	0.012µM
C=CCn1c(C)c(C(C)=O)cc(NC(=O)c2ccccc2)c1=O	-	-	-	-	-	-	.	.	.

Screening results from PubChem BioAssay.
